Laboratory results published in PubChem BioAssay (NCI).
Compounds without any hit were thinned out: in the full panel of roughly 83,000, 20% have a hit.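 Treatment: one concentration, 48 hours, 96-well format. Scoring: percent growth, with anything below 10 considered active.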 Activity calls are given as the source filed them.

How the values were obtained:
Test in all cases: NCI-60 one-dose screen, 48 h (100 = growth as untreated, 0 = no growth, -100 = all killed)
Details in all cases: 10 µM unless noted
SR leukemia = system: SR leukemia
RPMI-8226 leukemia = system: RPMI-8226 leukemia
OVCAR-8 ovarian = system: OVCAR-8 ovarian
OVCAR-5 ovarian = system: OVCAR-5 ovarian
OVCAR-4 ovarian = system: OVCAR-4 ovarian
SK-OV-3 ovarian = system: SK-OV-3 ovarian
IGROV1 ovarian = system: IGROV1 ovarian
OVCAR-3 ovarian = system: OVCAR-3 ovarian
HS 578T breast = system: HS 578T breast
NCI/ADR-RES ovarian = system: NCI/ADR-RES ovarian

Measured: growth

COc1ccc(Cn2cc(C#N)c(N)c2C(C)=O)cc1
inactive: SR leukemia 122% | RPMI-8226 leukemia 105% | OVCAR-8 ovarian 111% | OVCAR-5 ovarian 106% | OVCAR-4 ovarian 92.9% | SK-OV-3 ovarian 105% | IGROV1 ovarian 106% | OVCAR-3 ovarian 108% | HS 578T breast 102% | NCI/ADR-RES ovarian 104%

N#Cc1nc(-c2ccc(Cl)cc2)oc1N1CCC(S(=O)(=O)N2CCOCC2)CC1
inactive: SR leukemia 88.6% | RPMI-8226 leukemia 105% | OVCAR-8 ovarian 101% | OVCAR-5 ovarian 102% | OVCAR-4 ovarian 100% | SK-OV-3 ovarian 119% | IGROV1 ovarian 90.5% | HS 578T breast 105% | NCI/ADR-RES ovarian 100%

COc1ccc(/C(=N\NC(N)=S)c2ccc(Cl)cc2)cc1OC
active: HS 578T breast 3.4% | NCI/ADR-RES ovarian 7.07%
inactive: SR leukemia 29.3% | RPMI-8226 leukemia 45.6% | OVCAR-8 ovarian 37.8% | OVCAR-5 ovarian 51.2% | OVCAR-4 ovarian 60.6% | SK-OV-3 ovarian 18.3% | IGROV1 ovarian 30.3%

C/C(=C(/C)C1CC1CCNC1CCC(NC(=O)OC(C)(C)C)CC1)c1ccccc1 (stereo not drawn)
inactive: OVCAR-8 ovarian 81.6% | OVCAR-5 ovarian 84.4% | OVCAR-4 ovarian 78.5% | SK-OV-3 ovarian 88.8% | IGROV1 ovarian 72.1% | HS 578T breast 84.1% | NCI/ADR-RES ovarian 75.7%
active: SR leukemia -25.5% | RPMI-8226 leukemia 2.74%

Cc1ccc([C@H]2c3[nH]c4ccccc4c3C[C@H]3C(=O)N(CCCCCCC(=O)NO)CC(=O)N23)s1
inactive: SR leukemia 23% | RPMI-8226 leukemia 27.9% | OVCAR-8 ovarian 44.4% | OVCAR-5 ovarian 52.8% | OVCAR-4 ovarian 79.5% | SK-OV-3 ovarian 86.3% | IGROV1 ovarian 55.7% | HS 578T breast 76.6% | NCI/ADR-RES ovarian 94.3%

FC(F)(F)c1cc(Br)cc(-c2cc(-c3ccc4c(c3)OCCO4)[nH]n2)c1
active: NCI/ADR-RES ovarian 9.71%
inactive: SR leukemia 20.8% | RPMI-8226 leukemia 22.5% | OVCAR-8 ovarian 19.7% | OVCAR-5 ovarian 48.8% | OVCAR-4 ovarian 75.6% | SK-OV-3 ovarian 52.5% | IGROV1 ovarian 20.8% | HS 578T breast 41.4%

CC(=O)N(O)CCCCCNC(=O)CCC(=O)N(O)CCCCCNC(=O)CCC(=O)N(O)CCCCCN(CCCCCCCCCC[P+](c1ccccc1)(c1ccccc1)c1ccccc1)CCCCCCCCCC[P+](c1ccccc1)(c1ccccc1)c1ccccc1
inactive: OVCAR-8 ovarian 10.5% | OVCAR-5 ovarian 16.2% | HS 578T breast 16.3% | NCI/ADR-RES ovarian 73.5%
active: SR leukemia 1.64% | RPMI-8226 leukemia -13.9% | OVCAR-4 ovarian 5.75% | SK-OV-3 ovarian -10% | IGROV1 ovarian -63.9%

CNC(=O)c1cc(N2CCc3cc(NC(=O)Nc4ccc(N5CCN(C)CC5)c(C(F)(F)F)c4)ccc32)ccn1
inactive: OVCAR-8 ovarian 95.9% | OVCAR-5 ovarian 95.3% | OVCAR-4 ovarian 83.4% | SK-OV-3 ovarian 107% | IGROV1 ovarian 96.2% | HS 578T breast 61.4% | NCI/ADR-RES ovarian 97.4%
active: SR leukemia -12.6% | RPMI-8226 leukemia -16.4%

O=C(/C=C/C=C/c1csc(Br)n1)NO
inactive: SR leukemia 60% | RPMI-8226 leukemia 60.7% | OVCAR-8 ovarian 85.7% | OVCAR-5 ovarian 98.2% | OVCAR-4 ovarian 103% | SK-OV-3 ovarian 113% | IGROV1 ovarian 106% | HS 578T breast 98.5% | NCI/ADR-RES ovarian 74.6%

CCc1cc(O)ccc1Nc1cc(-c2ccc(-n3cccn3)cc2)[nH]n1
inactive: SR leukemia 68.9% | RPMI-8226 leukemia 53.5% | OVCAR-8 ovarian 58% | OVCAR-5 ovarian 78.5% | OVCAR-4 ovarian 49% | SK-OV-3 ovarian 87.2% | IGROV1 ovarian 86.4% | HS 578T breast 105% | NCI/ADR-RES ovarian 63.8%

Fc1ccc(-c2cn3c(-c4c[nH]c5ccc(Br)cc45)csc3n2)cc1
inactive: SR leukemia 88.7% | RPMI-8226 leukemia 77.8% | OVCAR-8 ovarian 74.8% | OVCAR-5 ovarian 73.8% | OVCAR-4 ovarian 34.3% | SK-OV-3 ovarian 84.4% | IGROV1 ovarian 63.7% | HS 578T breast 14% | NCI/ADR-RES ovarian 48.7%

Cc1ccc(OCc2occc2C(=O)N2CCOCC2)cc1
inactive: SR leukemia 104% | RPMI-8226 leukemia 97.7% | OVCAR-8 ovarian 113% | OVCAR-5 ovarian 102% | OVCAR-4 ovarian 103% | SK-OV-3 ovarian 109% | IGROV1 ovarian 104% | HS 578T breast 104% | NCI/ADR-RES ovarian 107%

Fc1cccc(Cl)c1/C=N/Nc1nc(N/N=C/c2c(F)cccc2Cl)nc(N2CCCCC2)n1
active: RPMI-8226 leukemia 3.27%
inactive: SR leukemia 16.1% | OVCAR-8 ovarian 25.8% | OVCAR-5 ovarian 27.8% | OVCAR-4 ovarian 21% | SK-OV-3 ovarian 39.1% | IGROV1 ovarian 17.7% | HS 578T breast 33.3% | NCI/ADR-RES ovarian 15.2%

C/C(=N\NC(=O)/C=C/CC(=O)O)c1nnn(-c2ccc([N+](=O)[O-])cc2)c1C
inactive: SR leukemia 95.4% | RPMI-8226 leukemia 101% | OVCAR-8 ovarian 101% | OVCAR-5 ovarian 108% | OVCAR-4 ovarian 106% | SK-OV-3 ovarian 106% | IGROV1 ovarian 103% | HS 578T breast 116% | NCI/ADR-RES ovarian 102%

CCS(=O)(=O)Nc1ccc(C(=O)CC2(O)C(=O)Nc3ccccc32)cc1 (stereo not drawn)
inactive: SR leukemia 99.2% | RPMI-8226 leukemia 101% | OVCAR-8 ovarian 101% | OVCAR-5 ovarian 102% | OVCAR-4 ovarian 108% | SK-OV-3 ovarian 105% | IGROV1 ovarian 90% | HS 578T breast 104% | NCI/ADR-RES ovarian 96.7%

CC(C)C(/C=C/c1[nH]ncc1-c1cc(Cl)ccc1O)N1CCOCC1 (stereo not drawn)
inactive: SR leukemia 87.9% | RPMI-8226 leukemia 94.5% | OVCAR-8 ovarian 91.9% | OVCAR-5 ovarian 99.4% | OVCAR-4 ovarian 94.3% | SK-OV-3 ovarian 92.8% | IGROV1 ovarian 88.6% | HS 578T breast 83.8% | NCI/ADR-RES ovarian 88.1%

O=c1c2cc(-c3ccc(F)cc3F)ccc2n(Nc2ccccc2)c(=O)n1-c1cccc(C(F)(F)F)c1
inactive: OVCAR-8 ovarian 13.3% | OVCAR-5 ovarian 79.3% | OVCAR-4 ovarian 30.7% | IGROV1 ovarian 17.4%
active: SR leukemia 9.45% | RPMI-8226 leukemia -6.8% | SK-OV-3 ovarian 8.64% | HS 578T breast -3.07% | NCI/ADR-RES ovarian 3.74%

COc1ccc2c(c1)c(-c1nn3cc(-c4ccncc4)nc3s1)cn2C
inactive: RPMI-8226 leukemia 61.4% | OVCAR-8 ovarian 71.7% | OVCAR-5 ovarian 102% | OVCAR-4 ovarian 82.3% | SK-OV-3 ovarian 93.6% | IGROV1 ovarian 70.3% | HS 578T breast 86.9% | NCI/ADR-RES ovarian 69.8%
active: SR leukemia -3.79%

CCN(CC)c1ccc(/C=N/NC(=O)c2ccc(NS(C)(=O)=O)cc2)c(O)c1
inactive: SR leukemia 10.6% | RPMI-8226 leukemia 15.8% | OVCAR-8 ovarian 12% | OVCAR-5 ovarian 46% | OVCAR-4 ovarian 31.3% | SK-OV-3 ovarian 34.2% | IGROV1 ovarian 20.3% | HS 578T breast 55.7% | NCI/ADR-RES ovarian 36.9%

O=C1[C@H]2Cc3c([nH]c4ccccc34)[C@H](c3ccc(Cl)cc3)N2C(=O)CN1C1CCN(CC2CCCCC2)CC1
active: SR leukemia -5.73%
inactive: RPMI-8226 leukemia 23.4% | OVCAR-8 ovarian 74.9% | OVCAR-5 ovarian 96.1% | OVCAR-4 ovarian 72.7% | SK-OV-3 ovarian 93.8% | IGROV1 ovarian 72.2% | HS 578T breast 74.4% | NCI/ADR-RES ovarian 68.5%

N#Cc1c(-c2ccc(F)cc2)cc(-c2c[nH]c3ccccc23)nc1-c1c[nH]c2ccccc12
inactive: SR leukemia 89.1% | RPMI-8226 leukemia 101% | OVCAR-8 ovarian 100% | OVCAR-5 ovarian 109% | OVCAR-4 ovarian 101% | SK-OV-3 ovarian 96.9% | IGROV1 ovarian 102% | HS 578T breast 95.2% | NCI/ADR-RES ovarian 103%

Cc1cccc(N2CCN(C3=C(Cl)C(=O)c4ncccc4C3=O)CC2)c1
inactive: RPMI-8226 leukemia 46.8% | OVCAR-8 ovarian 80.6% | OVCAR-5 ovarian 111% | OVCAR-4 ovarian 67% | SK-OV-3 ovarian 92.9% | IGROV1 ovarian 73.1% | HS 578T breast 70.6% | NCI/ADR-RES ovarian 78.7%
active: SR leukemia 3.39%

O=C1Nc2ccc(F)cc2/C1=C\C(=O)c1ccc(NS(=O)(=O)c2ccccc2)cc1
active: SR leukemia 9.42%
inactive: RPMI-8226 leukemia 67.6% | OVCAR-8 ovarian 91.1% | OVCAR-5 ovarian 107% | OVCAR-4 ovarian 93.2% | SK-OV-3 ovarian 112% | IGROV1 ovarian 87.2% | HS 578T breast 110% | NCI/ADR-RES ovarian 96.7%

CC1=Cc2ccccc2OC12C=Cc1ccccc1O2 (stereo not drawn)
inactive: SR leukemia 103% | RPMI-8226 leukemia 104% | OVCAR-8 ovarian 103% | OVCAR-5 ovarian 102% | OVCAR-4 ovarian 105% | SK-OV-3 ovarian 102% | IGROV1 ovarian 69.1% | HS 578T breast 106% | NCI/ADR-RES ovarian 98.6%

COc1cc(C(=O)c2cc(C(C)=O)c3cccc(C)n23)cc(OC)c1OC
inactive: SR leukemia 17% | RPMI-8226 leukemia 51.2% | OVCAR-8 ovarian 50.8% | OVCAR-5 ovarian 65.8% | OVCAR-4 ovarian 74.1% | SK-OV-3 ovarian 46.6% | IGROV1 ovarian 43.9% | HS 578T breast 44.2% | NCI/ADR-RES ovarian 22.1%

COc1ccc2[nH]cc(-c3nn4cc(-c5ccncc5)nc4s3)c2c1
inactive: SR leukemia 61.5% | RPMI-8226 leukemia 43.8% | OVCAR-8 ovarian 52% | OVCAR-5 ovarian 107% | OVCAR-4 ovarian 71.1% | SK-OV-3 ovarian 88.3% | IGROV1 ovarian 41.4% | HS 578T breast 87.5% | NCI/ADR-RES ovarian 48.9%

Nc1ccc(Nc2ncnc3sc4c(c23)CCN(Cc2ccccc2)C4)cc1
inactive: SR leukemia 82.9% | RPMI-8226 leukemia 94.3% | OVCAR-8 ovarian 99.3% | OVCAR-5 ovarian 107% | OVCAR-4 ovarian 96.8% | SK-OV-3 ovarian 113% | IGROV1 ovarian 101% | HS 578T breast 98.2% | NCI/ADR-RES ovarian 101%

O=C(/C=C/c1ccc(F)cc1)Nc1cccc2cccnc12
inactive: SR leukemia 103% | RPMI-8226 leukemia 94.2% | OVCAR-8 ovarian 106% | OVCAR-5 ovarian 104% | OVCAR-4 ovarian 93.3% | SK-OV-3 ovarian 90.2% | IGROV1 ovarian 71.8% | HS 578T breast 112% | NCI/ADR-RES ovarian 102%
